Only some compounds are listed: those with a hit (about 4.8% of all), similar ones and a draw of the others.
SMARCA2 act: SMARCA2 (BRM) function activators, primary screen, cell-based, luminescence, high throughput | MG213 cells, MMTV-luciferase reporter, dexamethasone, overnight | activation, % at 9.1 µM | 370,000 tested, 1% active | AID 652017, 2013; in the data active = activation above about 7.8%;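 also: 0% = vehicle wells and 100% = reference activator wells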
DAX1 inh-1: DAX1 (NR0B1) inhibitors on StAR promoter, primary screen, cell-based, luminescence, SF-1 (NR5A1), full-length DAX-1; 370,000 tested, 1.1% active; inhibition, % at 6.8 µM; AID 652010, 2013; HEK293T StAR-luciferase reporter, SF-1/DAX-1 repression relief;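 active = inhibition above the mean over all tested compounds plus 3 SD, cut at about 3.6% in these data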;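 also: 0% = DAX-1 cells with DMSO and 100% = cells lacking DAX-1 with DMSO; higher inhibition means more luminescence from relief of DAX-1 repression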
hgDAF-12 ag: H. glycines DAF-12 receptor agonists, primary screen, cell-based, luminescence, HEK293, GAL4 fusion, UAS-luciferase | Nuclear hormone receptor DAF-12 (Heterodera glycines), GAL4 fusion | HEK293 GAL4-hgDAF12 UAS-luciferase reporter, agonist luminescence; normalized to butyrate control | activation, % at 6.8 µM | 370,000 tested, 1.8% active | AID 687014, 2013;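 active = activation above a cutoff set at the mean of all screened compounds plus 3 SD, cut at about 10% in these data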;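 also: 0% = DMSO wells and 100% = sodium butyrate wells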
hcDAF12 agonist: H. contortus DAF-12 nuclear receptor activators, primary screen, cell-based, luminescence, HEK293, lit1-tk-luc reporter; HEK293 hcDAF-12 lit1-tk-luc reporter; 0% DMSO, 100% Δ7-dafachronic acid; activation, % at 6.8 µM; 370,000 tested, 1.4% active; AID 652067, 2013;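 active = activation above the mean of all tested compounds plus 3 SD, cut at about 5.5% in these data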;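 also: 100% = response to 3 µM Δ7-dafachronic acid high control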
ssDAF-12 act: S. stercoralis DAF-12 nuclear receptor activators, primary screen, cell-based, luminescence, HEK293, GRIP1 co-expression, lit1-tk-luc; Nuclear hormone receptor DAF-12 (Strongyloides stercoralis); HEK293 ssDAF-12/GRIP1 lit1-tk-luc reporter; % of 3 µM dafachronic acid response; activation, % at 6.8 µM; 370,000 tested, 1% active; AID 652126, 2013;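 active = activation above the mean over all tested compounds plus 3 SD, cut at about 0.9% in these data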;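 also: 0% = DMSO-only wells and 100% = 3 µM delta7-dafachronic acid wells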
DAX1 inh-2: DAX1 (NR0B1) inhibitors, primary screen, cell-based, HEK293, Gal4-DAX1, luciferase luminescence. Nuclear receptor subfamily 0 group B member 1 (Homo sapiens), P51843. 340,000 tested, 0.99% active. HEK293 Gal4-DAX1 luciferase reporter. AID 504766, 2011. inhibition, % at 6.75 µM;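 active = inhibition above the mean over all tested compounds plus 3 SD, cut at about 4.2% in these data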;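 also: 0% = DAX1-transfected cells with DMSO and 100% = empty-vector control cells with DMSO; inhibition shows as a rise in luminescence from relieved DAX1 repression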
Target sequence (P51843 207-470 limits assumed): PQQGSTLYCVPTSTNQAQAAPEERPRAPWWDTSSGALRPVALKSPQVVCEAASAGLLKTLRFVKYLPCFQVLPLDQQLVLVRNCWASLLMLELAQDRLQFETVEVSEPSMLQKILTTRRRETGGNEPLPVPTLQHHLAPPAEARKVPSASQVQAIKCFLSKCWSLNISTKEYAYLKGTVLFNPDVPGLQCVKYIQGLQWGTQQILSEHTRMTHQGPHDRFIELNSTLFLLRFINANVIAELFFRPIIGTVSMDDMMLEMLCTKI
* = called active by the depositor; · = not tested or not shown.

SMILES | SMARCA2 act | DAX1 inh-1 | hgDAF-12 ag | hcDAF12 agonist | ssDAF-12 act | DAX1 inh-2
Cc1nc(CN(C)C(=O)c2cc(COc3c(F)cccc3F)on2)cs1 | 1 | 0 | -5 | 0 | -1 | 2
COC(=O)c1sc(NC(=O)COc2ccc(OC)cc2)nc1C | 1 | 0 | 3 | 1 | -1 | 0
Cc1cccc2sc(NC(=O)CCn3cccc3)nc12 | -4 | 0 | 12* | 0 | -1 | -1
CC1CCCC(NC(=O)COC(=O)c2ccccc2[N+](=O)[O-])C1C (configuration not stated) | 2 | 0 | 0 | -1 | -1 | -1
Cc1ncoc1C(=O)N1CCc2c([nH]c3ccccc23)C1C1CCCCC1 (configuration not stated) | 0 | 1 | 8 | 6.1* | 1 | -1
Cc1cc(N2C(=O)C(=O)/C(=C(/O)c3ccc(F)cc3)C2c2ccc(Cl)cc2)no1 (configuration not stated) | -6 | 0 | -2 | -2 | -1 | 0
COc1ccc(-c2noc(CN(C)C(=O)c3ccco3)n2)cc1 | -2 | 0 | 3 | -2 | -1 | 2
O=C(Cn1ccc2ccccc2c1=O)N1CCN(c2cccc(Cl)c2)CC1 | -2 | 0 | 0 | -1 | -1 | 0
Cn1c(-c2ccccc2)cnc1SCC(=O)N1CCCc2ccccc21 | -2 | -1 | -2 | -2 | -2 | 0
O=C(N/N=C\CCc1ccccc1)c1ccco1 | 7 | 2 | 13* | 3 | 0 | 2
S=C(NCCc1ccccc1)N1CCN(C(=S)NCCc2ccccc2)CC1 | 1 | 1 | 0 | -1 | -1 | -1
COc1cc(OC)cc(C(=O)NNC(=O)CN2C(=O)NC(C)(c3ccc(C)cc3)C2=O)c1 (configuration not stated) | -4 | 0 | 1 | -1 | -1 | 4.4*
O=C(OCC#CCSc1nnc(-c2ccc(Br)cc2)o1)c1cccs1 | 0 | 0 | 1 | 1 | 1.0* | 0
O=[N+]([O-])c1cccc(/C=C/c2ccc3cccc(O)c3n2)c1 | 6 | 0 | 3 | -1 | -1 | 1
Cc1ccc(Cl)cc1N1CCN(S(=O)(=O)c2cnc[nH]2)CC1 | -2 | 0 | 2 | -2 | -1 | -1
CC(=O)N1CCN(c2ccccc2NC(=O)COc2ccc(Br)cc2)CC1 | -1 | -1 | 0 | -2 | -2 | 0
O=[N+]([O-])c1cc2c(cc1CN1CCN(CCOCCO)CC1)OCO2 | -2 | 0 | -1 | -1 | -1 | 4.4*
O=C(CSC1CC(=O)N(c2ccc(C(=O)O)cc2)C1=O)Nc1ccc(Cl)cc1 (configuration not stated) | 0 | 0 | -5 | -2 | -1 | 6.5*
CC(Cc1ccccc1)=NNc1ccc([N+](=O)[O-])cc1[N+](=O)[O-] | -2 | 0 | 3 | 0 | 2.4* | -1
Cc1ccc(S(=O)(=O)N2CCN(c3cnn(-c4ccccc4)c(=O)c3Cl)CC2)cc1 | 0 | 1 | 0 | 0 | -1 | 4.7*
COC(=O)c1sc2ncccc2c1OCc1cccc(Cl)c1 | -3 | -2 | 3 | -2 | -1 | 4.2*
Cc1ccccc1Cn1c(Cc2ccccc2)nc2ccccc21 | 0 | 0 | 0 | 0 | -1 | 0
O=C(NCc1ccccc1)c1cccc(COc2cc(Cl)ccc2Cl)c1 | 2 | 0 | 11* | 0 | 0 | 0
O=C(O)COc1ccc2c3c(c(=O)oc2c1)CCCC3 | -4 | -1 | 1 | -2 | -1 | -1
CCOc1ccccc1C(O)C1=CC(=O)c2ccccc2C1=O (configuration not stated) | -4 | 1 | -2 | 6.2* | -1 | -1
SMILES | SMARCA2 act | DAX1 inh-1 | hgDAF-12 ag | hcDAF12 agonist | ssDAF-12 act | DAX1 inh-2
COc1ccccc1N1CCN(CCCNc2cc(=O)n(C)c(=O)n2C)CC1 | -3 | -1 | -2 | -2 | -1 | 1
N=c1ccn(O)cc1CCc1ccccc1 | 3 | 2 | 0 | 2 | -2 | 5.8*
COn1c(-c2ccccc2)nc2ccc(Cl)cc21 | -1 | 0 | 12* | 1 | 1 | 1
COc1ccccc1-c1cc(C(=O)NCCc2ccccc2)no1 | 3 | 0 | 9 | 3 | -1 | 2
Cc1ccc2nc(-c3cccc(S(=O)(=O)N(C)C)c3)cn2c1 | 6 | 1 | 11* | 2 | 0 | 0
CCCCCCC(=O)N1CCCC(c2nc(-c3cccc(OC)c3)no2)C1 (configuration not stated) | -2 | 0 | -1 | -2 | -1 | 3
Cc1cccc(NC(=O)Nc2cccc(C)n2)n1 | 1 | 0 | 3 | -1 | -1 | 1
O=C(COc1ccc(Cl)cc1Cl)OCn1nnc2ccccc2c1=O | -7 | 0 | -2 | -1 | -1 | 0
O=C(Nc1ccc(-c2nc3ncccc3o2)cc1)c1ccco1 | 3 | 2 | 11* | 3 | 0 | 0
c1cc(-c2noc(CC3CCCCC3)n2)ccn1 | 6 | 1 | 2 | 0 | 0 | 0
On1c(-c2ccc(Cl)cc2)nc2ccccc21 | 2 | 2 | 11* | 3 | 0 | ·
CC(=O)c1c(C)[nH]c(C(=O)CN2C(=O)NC(C)(c3ccc4c(c3)OCCO4)C2=O)c1C (configuration not stated) | 1 | 0 | 0 | 0 | -1 | 2
O=C(CSc1nnc(-c2cccs2)o1)N1CCCCC1 | 2 | 3 | 12* | 2 | 0 | 1
O=C(Nc1ccccc1F)c1cccc(C(=O)Nc2ccccc2F)c1 | 2 | 0 | -1 | -1 | -1 | -1
O=C(OCC(=O)N1CCCCC1)c1c[nH]c2ccccc12 | 7.8* | 1 | 3 | 1 | -1 | 0
COCCNC(=O)COC(=O)C1=Cc2ccccc2OC1 | 6 | 0 | -2 | 0 | 0 | 4.7*
OC1CCN(Cc2ccc(OCc3ccccc3)cc2)CC1 | 3 | 2 | 11* | 6.3* | 0 | 2
C(=N\Nc1ncnc2nc[nH]c12)/c1cccs1 | 1 | 1 | 3 | 0 | 0 | 5.7*
O=C(O)c1ccc(C=NNC(=O)c2ccccc2NS(=O)(=O)c2cccs2)cc1 | -2 | 3.7* | -2 | -1 | -1 | 2
COc1ccc(NC(=O)c2cc(-c3ccc(F)cc3C)n[nH]2)cc1OC | -3 | 2 | -4 | -3 | -1 | ·
COc1ccc(SC2=C[C@@]3(O)CC[C@@H](O)[C@@](Sc4ccc(OC)cc4)(C2=O)[C@H]3O)cc1 | -2 | -2 | -2 | -3 | -1 | ·

Screening data from PubChem BioAssay.
